NS1 function inh: inhibitors of influenza NS1 protein function; Potency, µM (series often up to 46.1 µM), for inactives: top-dose activity, positive = more growth; actives 0.4% (n = 270,000); note: potency is the fitted concentration of half-maximal effect; actives are rising curves; nearly all actives have a fitted effect of over 50% in size
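Growth recovery, yeast-based: influenza A NS1 expressed in S. cerevisiae causes slow growth, and suppressors are detected by OD600. The parent strain without NS1 is used as positive control.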
Cycloheximide cs: counter-screen hit for Shiga toxin inhibitors, cycloheximide | cell reporter, cycloheximide protein synthesis inhibition counterscreen | max response, % | actives 12% (n = 300,000); in the data active = max response mostly above about 13%, no sharp cut-off; inactive = mostly below about 14%; note: read at 38.3 µM for the half of the compounds with a filed dose; 0% is about no effect
SARS PLpro yeast: SARS-CoV PLP inhibition in yeast; S. cerevisiae expressing SARS-CoV PLpro, growth rescue; Potency, µM (series often up to 32.9 µM), inactives show at the top dose activity, positive = growth rescue, hits mostly activators; actives 0.19% (n = 330,000); note: potency is the fitted concentration of half-maximal effect; 0% is about no effect; nearly all actives have a fitted effect of over 55% in size
Pf growth 96h: P. falciparum growth inhibition at 96 hours; actives 6.9% (n = 320,000); P. falciparum luciferase reporter growth, 96 h; Potency, µM (doses to about 28.7 µM), without a hit: at the highest dose activity change, negative = inhibition, most hits filed as inhibitors; active = well fitted inhibition curve with a large enough effect; inconclusive = small, poorly fitted or top-dose-only effect, or another doubt; inactive = no such curve, though single readings can be large or run the other way; note: potency is the fitted concentration of half-maximal effect; % is set by controls: 0 for no effect and ±100 for the full control effect
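Compounds incubated with erythrocytes infected by luciferase-expressing P. falciparum (2% hematocrit, 0.05% parasitemia final) for 96 hours, 37 C in 5% CO2. Growth inhibition scored as decreased luciferase luminescence.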
Pf growth 48h: inhibits P. falciparum growth in the first generation, 48 h. P. falciparum luciferase growth in erythrocytes, 48 h. Potency, µM (highest dose often 28.7 µM), inactives show at the top dose activity change, negative = inhibition, usual class: inhibitors. actives 5.9% (n = 310,000). AID 504832; active = well fitted inhibition curve with a large enough effect; inconclusive = small, poorly fitted or top-dose-only effect, or another doubt; inactive = no such curve, though single readings can be large or run the other way; note: potency is the fitted concentration of half-maximal effect; % is set by controls: 0 for no effect and ±100 for the full control effect
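Parasite viability was followed by luminescence of a genomically integrated firefly luciferase. Cultures held 0.1% parasitemia at 2% hematocrit (final), incubated under 5% CO2 at 37 C.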
Shiga toxin inh: Shiga toxin inhibition; Vero cells, Shiga toxin protein synthesis inhibition reporter; inhibition, % at 38.7 µM; actives 9.2% (n = 290,000); AID 2315; in the data active = inhibition mostly above about 28%, no sharp cut-off; inactive = mostly below about 43%; note: 0% is about no effect
* = called active by the depositor; i = inactive; ? = inconclusive; . = no result given; [ ] = remark or other dose. This is a sample that favours compounds with a hit; in the whole collection about 21% have one here. Unless noted, calls come from the whole dose curve.

SMILES	NS1 function inh	Cycloheximide cs	SARS PLpro yeast	Pf growth 96h	Pf growth 48h	Shiga toxin inh
OC1(c2ccccc2F)CCN(Cc2nnc(-c3ccccc3)o2)CC1	-3%	20*	2%	.	?	41
Brc1ccc(-c2ccc(/C=N/Nc3nc4ccccc4[nH]3)o2)cc1	?	49*	-106%	13µM*	0.41µM*	78*
COCCCNC(=O)CN(CCc1ccccc1)S(=O)(=O)c1ccc(OC)cc1	-11%	2	0%	17%	-1%	-21
Cc1ccc(-n2ncc3c2CC(C)(C)CC3NC(=O)CCCN2CCCC2=O)cc1 (stereo not given)	6%	1	-4%	?	-19%	-7
CCOC(=O)C1CCN(C(=O)C2COc3ccccc3O2)CC1 (stereo not given)	-10%	7	3%	16%	5%	39
CCOC(=O)c1cnn(-c2ccc(C(F)(F)F)cn2)c1N	-12%	40*	-4%	.	120%	77*
CCOc1ccc(S(=O)(=O)N2CCN(C(=O)c3ccccc3Cc3ccccc3)CC2)cc1	.	.	2%	?	?	.
COc1ccccc1N1CCN(c2nc(C)cc(C)c2C#N)CC1	-31%	-1	-5%	8.3µM*	4%	3
COc1ccc([N+](=O)[O-])cc1NC(=O)C(C)N1CCN(C(=O)c2ccco2)CC1 (stereo not given)	.	-2	0%	?	-18%	23
CN1CCN(c2ccc(-c3ccc4ccccc4n3)cc2)CC1	2%	1	0%	i[5.75 µM]	-46%	-13
Cc1cc2nc(-c3cccnc3SCC(=O)NC(C)C)[nH]c2cc1C	.	79*	1%	67%	194%	66*
O=C(Nc1ccc2ncccc2c1)c1cccc(Br)c1	-61%	39*	-20%	-22%	81%	47*
N#Cc1ccccc1NC(=S)NC(=O)c1cccs1	-17%	31*	-16%	4%	22%	77*
O=C(CCn1c(=S)oc2ccccc21)Nc1ccc2c(c1)OCCO2	-3%	15*	0%	58%	14%	13
O=C(N/N=C/C(Br)=C/c1ccccc1)c1cnccn1	-7%	50*	-5%	?	?	99*
Cc1nc2ccccc2c(=O)n1N	-12%	-2	2%	-21%	.	20
Cc1ccc(NC(=O)c2oc3ccccc3c2NC(=O)C2CCCO2)cc1C (stereo not given)	.	42*	-5%	?	?	100*
CCN(CC)CCNC(=O)c1ccc(NC(=O)Nc2cccc3ccccc23)cc1	-10%	-4	-2%	9.3µM*	13µM*	-9
CCNC(=O)/C=C/c1ccccc1[N+](=O)[O-]	1%	-6	-1%	?	23%	5
Cc1ccc(Sc2ncccc2C(=O)NCc2cc([N+](=O)[O-])ccc2O)c(C)c1	-81%	66*	-10%	?	-20%	104*
COc1cccc(NC(=O)CSc2nncn2N)c1	-3%	8	2%	?	25%	22
O[C@@H](COc1ccc(Cl)cc1Cl)CN1CCCC1	-3%	.	.	.	.	.
Cc1ccccc1-n1c(-c2csc3ccccc23)n[nH]c1=S	12%	0	-32%	-3%	-8%	13
COc1cc2cc(C(c3nnnn3C(C)(C)C)N3CCc4ccccc43)c(=O)[nH]c2cc1OC (stereo not given)	-6%	-1	4%	?	?	-16
Cc1ccc2c(c1)N(C(=O)CCC(=O)N1CCC(C(N)=O)CC1)CCO2	14%	-4	-4%	19%	-3%	-2
SMILES	NS1 function inh	Cycloheximide cs	SARS PLpro yeast	Pf growth 96h	Pf growth 48h	Shiga toxin inh
Cc1cnc(C(=O)OCC(=O)Nc2cc(S(=O)(=O)N3CCOCC3)ccc2Cl)cn1	.	.	3%	.	.	.
COc1cccc(C(=O)Nc2ccc3c(c2)OCO3)c1OC	-17%	48*	-4%	137%	162%	89*
CCn1cc(C(=O)NCc2ccc(OC)cc2)c(=O)c2ccc(C)nc21	0%	-4	-2%	-24%	24%	.
O=C(O)c1cc(-c2ccco2)nc2cc3ccccc3cc12	-3%	7	1%	0%	33%	18
COC(=O)c1ccc(-c2ccc(Cl)cc2)nc1C	-23%	95*	-7%	407%	496%	37*
Fc1ccc(Nc2cccc3nccnc23)cc1	4%	22*	0%	16%	29%	47*
CN1CCN(C(CNC(=O)Nc2ccc(Cl)cc2)c2ccc(F)cc2)CC1 (stereo not given)	-12%	15	-4%	?	?	8
CCOC(=O)c1c(CSc2ccc(CC)cc2)oc2ccc(O)c(CN(C)C)c12	-2%	-6	11%	11%	2.3µM*	-10
N/C(=N\OC(=O)c1cccc(Cl)c1)c1ccncc1	4%	39*	-2%	2%	-5%	59*
COC(=O)c1cc(S(=O)(=O)NC2CCC(C)CC2)cn1C (stereo not given)	11%	-2	-8%	10%	5%	1
Cn1nc([N+](=O)[O-])nc1Oc1ccc2ccccc2c1	2%	-3	10%	11%	.	-2
O=C(CCCOc1ccc(Cl)cc1Cl)Nc1ccccc1C(=O)O	-2%	42*	2%	54%	53%	84*
COc1cccc(NC(=O)c2cccc(S(=O)(=O)N3CCN(Cc4ccccc4)CC3)c2)c1	.	.	-13%	7.4µM*	?	.
Cc1cc(C)n2nc(C(=O)OC(C)C(=O)c3ccccc3)nc2n1 (stereo not given)	.	.	2%	-5%	-1%	.
Cc1ccc(S(=O)(=O)N2CCN(Cc3ccccc3C(F)(F)F)CC2)cc1	-23%	2	-19%	?	32%	-3
CCN(CC)CCCNC(=S)N1CCN(c2nc3ccccc3n2CC)CC1	20%	1	-3%	-24%	?	3
O=C(Nc1ccc2ccccc2c1)c1ccccc1F	-9%	24*	9%	8%	370%	68
COc1ccc(C(=O)C2CCCN(C(=O)CCc3scnc3C)C2)c(C)c1 (stereo not given)	-9%	47*	-3%	260%	2.3µM*	92*
COc1cc(C(=O)NCC(=O)N2CCN(S(=O)(=O)c3cc(C)ccc3C)CC2)cc(OC)c1OC	7%	-2	3%	?	?	-4
CCOc1ccc(-n2c(SCC(=O)O)nc3sc4c(c3c2=O)CCCC4)cc1	-1%	1	4%	?	-10%	0
CC(C(=O)N1CCc2ccccc21)N1CCc2ccccc2C1 (stereo not given)	0%	0	-5%	9.3µM*	?	11
CCc1cccc2c(C#N)cn(CC(=O)NCc3ccco3)c12	11%	1	1%	.	10µM*	15
CCOCC(=O)Nc1nc2ccc(OCC)cc2s1	-28%	52*	0%	4%	39%	112*
Cc1cc(NC(=O)c2ccccc2[N+](=O)[O-])ccc1Br	.	50*	-6%	?	69%	134*
Cc1cc(OCCN2CCOCC2)ccc1Cl	-1%	32*	-7%	?	91%	138*
CC(=O)Nc1cccc(NC(=O)c2cccc(S(=O)(=O)N3CCN(Cc4ccccc4)CC3)c2)c1	.	.	7%	10µM*	10µM*	.
Cn1c(N)c(C(=O)COC(=O)Cc2ccccc2)c(=O)n(C)c1=O	.	.	0%	.	.	.

Source: PubChem (National Center for Advancing Translational Sciences (NCATS))
